# Source: PubChem BioAssay (NCATS)
# Records with an inconclusive call do not appear. A call without a number means that no potency is given here. Active and inactive are the calls of the source. The call rests on the fitted dose curve; in most records, active means well fitted curve in the direction sought with a large enough effect; inconclusive means small, poorly fitted or top-dose-only effect, or another doubt; inactive means no such curve, though single readings can be large; an effect the other way counts as inactive or inconclusive.
# Columns and labels:
# [1] = molecular target: Phospholipid hydroperoxide glutathione peroxidase GPX4 (Homo sapiens) (UniProt P36969); test: Primary qHTS Assay for Inhibitors of Recombinant Selenoprotein Glutathione Peroxidase 4 (GPX4) (AID 1845192); further: nearly all actives have a fitted effect of over 65% in size; further: potency means the concentration at half of the fitted maximal effect
# How it was run: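 NADPH consumption, followed by fluorescence at 340/450 nm between 0 and 15 min, reports GPX4 activity via coupled glutathione reductase (100 nM). Enzyme 200 nM was pre-exposed to compound 30 min; 0.5 mM cumene hydroperoxide and 1 mM GSH served as substrates.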
# [2] = molecular target: Luciferin 4-monooxygenase (Photinus pyralis) (UniProt P08659); test: Primary firefly luciferase (FLuc) qHTS assay for identification of artifact compounds. (AID 1845220); further: nearly all actives have a fitted effect of over 60% in size; further: potency means the concentration at half of the fitted maximal effect
# How it was run: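 FLuc 10 nM; luciferin 10 uM; ATP 10 uM; Tris-acetate pH 7.6, Mg-acetate 10 mM; 15 min RT preincubation; 5 min reaction; luminescence.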
# [3] = system: Nanoluciferase (engineered Oplophorus gracilirostris luciferase); test: Primary Nanoluciferase (NLuc) qHTS assay for identification of artifact compounds. (AID 1845222);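 further: NLuc secreted into diluted conditioned medium of S16 cells; series mostly up to about 54 µM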
# How it was run: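 NLuc from S16 cell medium (1:55) plus test compounds, 15 min, room temperature. Luminescence after Nano-Glo (1:100) addition, 5 min.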
# [4] = Primary redox qHTS assay for identification of artifact compounds. (AID 1845223)
# How it was run: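 Amplex Red (25 uM) and HRP (250 mU/mL) in HBSS, with compounds for 15 min, then 250 uM DTT for 30 min, room temperature, dark. Fluorescence 525/598 nm read; normalized to DMSO and 10 uM DA3003; Hill fit.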
# Sequence of Phospholipid hydroperoxide glutathione peroxidase GPX4 (Homo sapiens) (P36969 whole entry, looked up): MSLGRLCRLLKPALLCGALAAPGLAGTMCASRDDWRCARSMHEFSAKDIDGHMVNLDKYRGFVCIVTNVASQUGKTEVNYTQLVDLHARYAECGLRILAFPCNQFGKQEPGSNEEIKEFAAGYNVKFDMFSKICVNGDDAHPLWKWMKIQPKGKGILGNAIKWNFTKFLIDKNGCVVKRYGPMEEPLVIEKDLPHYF
Compound,Potency [1],Potency [2],Potency [3],Potency [4]
CC(C)[C@@](C)(O)[C@@H]1CN(c2nc(-c3[nH]nc4ncccc34)c(F)cc2Cl)CCN1,inactive,inactive,inactive,inactive
C=C1C(=O)O[C@@H]2/C=C(\C)C(=O)/C=C/[C@](C)(O)C[C@@H](OC(=O)C(C)C)[C@@H]12,inactive,inactive,inactive,inactive
COc1ccc([C@@]2(O)c3c(ccc4c3OC(C)(CCC=C(C)C)C=C4)NC(=O)[C@@H]2OC)cc1 (some centres undefined),inactive,inactive,inactive,inactive
O=C(/C=C/c1cccc(S(=O)(=O)Nc2ccccc2)c1)NO,inactive,inactive,inactive,inactive
CS(=O)(=O)NCC1CCC(Nc2nc3c(s2)CCSc2ccccc2-3)CC1 (centres undefined),inactive,inactive,inactive,inactive
CC(C)(C)c1ccc(S(=O)(=O)Nc2ccc(Cl)cc2C(=O)c2cc[n+]([O-])cc2)cc1,inactive,inactive,inactive,inactive
COc1cccc2cc3c(c(O[C@@H]4O[C@H](CO[C@@H]5O[C@H](CO)[C@@H](O)[C@H](O)[C@H]5O)[C@@H](O)[C@H](O)[C@H]4O)c12)C(C)OC3=O (some centres undefined),9.88 µM (active),inactive,inactive,inactive
C[C@@H]1C(=O)OC[C@H]2C(C(=O)O)=C[C@@H]3CC(C)(C)C[C@]312,inactive,inactive,inactive,inactive
C/C1=C\CC[C@H](C)CCO[C@@H]2O[C@H](CO[C@@H]3OC[C@](O)(COC1=O)[C@H]3O)[C@@H](O)[C@H](O)[C@H]2O,inactive,inactive,inactive,inactive
OC[C@H]1O[C@@H](OCCc2ccc(O)cc2)[C@H](O[C@@H]2OC[C@](O)(CO)[C@H]2O)[C@@H](O)[C@@H]1O,inactive,inactive,inactive,inactive
CC(O)(CC(=O)O)CC(=O)OCc1ccc(O[C@@H]2O[C@H](CO)[C@@H](O)[C@H](O)[C@H]2O)cc1 (some centres undefined),inactive,inactive,inactive,inactive
OC[C@H]1O[C@@H](Oc2cc(O)c3c(c2)O[C@@H](c2ccc(O)cc2)[C@H](O)C3)[C@H](O)[C@@H](O)[C@@H]1O,inactive,inactive,inactive,inactive
C=C1OC2CC(C(=O)O)C=CC2NC1=O (centres undefined),inactive,inactive,inactive,inactive
O=C1C=CC(O)(/C=C/C(=O)OC[C@H]2O[C@@H](Oc3ccc(O)cc3)[C@H](O)[C@@H](O)[C@@H]2O)C=C1,inactive,inactive,inactive,inactive
CC(=O)c1ccc2c(c1)C(O)C(C(C)(C)O)O2 (centres undefined),inactive,inactive,inactive,inactive
C=C1CCC2C(C)(C)C(O)CCC2(C)C1CCC(C)CCOC(C)=O (centres undefined),inactive,inactive,inactive,inactive

Compound,Potency [1],Potency [2],Potency [3],Potency [4]
CC1CC(=O)C2=C(CCC3(O)C(O)c4c(O)cccc4C(=O)C23O)C1 (centres undefined),inactive,inactive,inactive,inactive
C=C[C@H]1[C@H](O[C@@H]2O[C@H](CO)[C@@H](O)[C@H](O)[C@H]2O)OC=C(C(=O)OC)[C@H]1C[C@@H]1c2cc(O)c(O)cc2CCN1C(C)=O,inactive,inactive,inactive,inactive
C/C(=C\CCC(C)CCO)C(=O)OC1(C)CCC2C(C(=O)O)=COC(OC3OC(CO)C(O)C(O)C3O)C21 (centres undefined),inactive,inactive,inactive,inactive
C=C1[C@@H]2CC[C@@H]3[C@@](CCC4C(C(=O)O)(C(=O)O)C[C@@H](O[C@@H]5O[C@H](CO)[C@@H](O)[C@H](O)[C@H]5OC(=O)CC(C)C)C[C@]43C)(C2)[C@H]1O (some centres undefined),inactive,inactive,inactive,inactive
C/C=C/c1ccc2oc(-c3ccc(O)c(OC)c3)c(C)c2c1,inactive,26.9 µM (active),inactive,inactive
COc1cc2ncnc(Nc3ccc(O)cc3)c2cc1OC,inactive,inactive,inactive,inactive
Cc1c2cc(c(C(=O)O)c1C)OC1OC(C(O)C(O)C1O)C(O)C(O)C1OC(O2)C(O)C(O)C1O (centres undefined),inactive,inactive,inactive,inactive
C[C@]1(CO)CCC[C@]2(C)C3=C(CCC12)COC3 (some centres undefined),inactive,inactive,inactive,inactive
N#Cc1ccc(C(=O)N2CCC3(CC2)N=C(N)c2c(F)ccc(F)c2N3)cn1,inactive,inactive,inactive,inactive
COC(=O)c1ccnc(-c2cc(C(=O)NCCc3ccccc3)ccn2)c1,inactive,inactive,inactive,inactive
CC(C)C1=CC2C(CC[C@]2(C)O)[C@](C)(O)CC1 (some centres undefined),inactive,inactive,inactive,inactive
CC1(C)CCCC2(C)C1CC=C1C(=O)OC(O)C12O (centres undefined),inactive,inactive,inactive,inactive
COc1cc(O)cc(C)c1C(=O)OC1C(CO)OC(OC2C(O)C(O)C(O)C(O)C2O)C(O)C1O (centres undefined),inactive,inactive,inactive,inactive
N#Cc1ccc(-c2cnc3[nH]cc(NC(=O)c4cccnc4)c3c2)cc1,inactive,inactive,inactive,inactive
CC/C=C\[C@H](O)[C@H](O)C1=C(C)C(=O)[C@]2(O1)C(=O)N[C@@](OC)(C(=O)c1ccccc1)[C@@H]2O,inactive,inactive,inactive,inactive
